About 420 (8.8%) of roughly 4,800 compounds showed an effect of 50% or more. Many of the other results were omitted from the sample, so strong results are more common in it than they were.
What follows are compounds tested on Plasmodium falciparum (assay: Confirmatory screen in NF54 nanoGlo assay, in single point, at 2uM, 72h). Settings: timepoint 72 hour.
Assay type: functional, Erythrocyte
In the case of `C[C@H]1CC(C)(C)N(C)c2ccc(/C=C/c3c(C(=O)O)cnc4ccnn34)cc21`, the “% Inhibition” value is reported as 7%.
For `CN1CC[C@H](CN(C)Cc2ccc3cc(O)ccc3c2)C1`, the “% Inhibition” value was 9%.
In the case of `CC(=O)N(CC[C@]1(Cc2ccccc2Cl)CCOC(C)(C)C1)Cc1ccc(F)cc1`, the “% Inhibition” value is reported as 0%.
`Cc1cc(CN(C)c2cc(C3CC3)nc(N(C)Cc3cc(C)on3)n2)no1` was tested, and the “% Inhibition” value was -13%.
For `Cc1cc(C(=O)NCCCn2cccn2)nc(N2CCOCC2)n1`, the “% Inhibition” value was 0%.
In the case of `COc1ccc(OC)c(S(=O)(=O)N2C[C@H]3CCCC(=O)N[C@H]3C2)c1`, the “% Inhibition” value is reported as -4%.
For `N#Cc1ccc(S(=O)(=O)N2C3CCC2CC(O)C3)o1` (stereo not drawn), the “% Inhibition” value was -11%.
For `COc1ccc2c(NC(=O)Cc3c(C)noc3C)n[nH]c2c1`, the “% Inhibition” value was 0%.
For `c1ccc(CCNc2nc(-c3ccccn3)cs2)cc1`, the “% Inhibition” value was 12%.
`C[C@](O)(CNC(=O)Cn1nc2ccccn2c1=O)c1cccs1` was tested, and the “% Inhibition” value was -1%.
In the case of `O=C(Cc1cc(F)c(F)cc1F)N1CCOC[C@H]1c1ncon1`, the “% Inhibition” value is reported as -3%.
In the case of `Cc1nn(C)cc1NC(=O)N[C@H]1CCCC[C@@H]1O`, the “% Inhibition” value is reported as -9%.
`COc1ccc([C@H](CNC(=O)c2ccccc2)N2CCC(c3ccccc3)=N2)cc1` was tested, and the “% Inhibition” value was -3%.
For `CC(C)n1[nH]c(=O)c2c(C3CCCCC3)c3sc(=O)[nH]c3nc21`, the “% Inhibition” value was -3%.
For `CC1CCN(c2nccnc2Oc2ccc(C(=O)NCc3ccccc3Cl)cc2)CC1`, the “% Inhibition” value was 59%.
In the case of `O=C1C[C@H](c2cccnc2)c2cnn(C3CCCC3)c2N1`, the “% Inhibition” value is reported as 6%.
With `CC(C)Cn1cc2c(C(F)(F)F)cc(=O)n(CCC(=O)Nc3cc(F)ccc3F)c2n1` the “% Inhibition” value was 1%.
`CCC(CC)C(=O)Nc1cc(C2CC2)nn1-c1nc(-c2ccccc2)cc(=O)[nH]1` was tested, and the “% Inhibition” value was 50%.
For `COC(=O)c1c(NC(C)=O)c2cc(NC3CCOCC3)cnc2n1CCc1ccc(OC)cc1`, the “% Inhibition” value was 70%.
In the case of `CCOc1cc2c(cc1OC)[C@@H](N)CC2=O`, the “% Inhibition” value is reported as 1%.
With `c1cc([C@@H]2CCCCN2c2nc(C3CC3)ns2)n[nH]1` the “% Inhibition” value was 2%.
With `c1cc(CN2CCN(C3CCCCCC3)CC2)ccn1` the “% Inhibition” value was -18%.
In the case of `CC[C@H](C)N1CCN(Cc2cccc(Oc3ccccc3)c2)CC1`, the “% Inhibition” value is reported as -6%.
For `O=C1CCCc2nc3[nH]n(-c4ccccc4)c(=O)c3cc21`, the “% Inhibition” value was 8%.
With `COc1cccc(CNC(=O)c2sc(Nc3ccc(C)cc3C)nc2C)c1` the “% Inhibition” value was -13%.
For `COC(=O)C1(CNC(=O)C2CCC2)CCCCC1`, the “% Inhibition” value was 1%.
For `CN(CC(=O)Nc1ncccn1)S(=O)(=O)c1ccc2c(c1)OCCCO2`, the “% Inhibition” value was -7%.
`CCOC(=O)c1c[nH]c2c(-c3ccccc3)nsc2c1=O` was tested, and the “% Inhibition” value was -5%.
In the case of `O=C(c1cc2c(s1)CCCC2)N1CCC[C@H](c2nnc3ccccn23)C1`, the “% Inhibition” value is reported as -17%.
In the case of `Cc1ccc2c(c1)[C@@H](O)C[C@@H](C)N2C(=O)c1ccco1`, the “% Inhibition” value is reported as -7%.
In the case of `Cn1cccc1CNCc1ccncc1`, the “% Inhibition” value is reported as 0%.
In the case of `CC[C@@H](CO)NC(=O)Nc1ccc(Cl)cc1`, the “% Inhibition” value is reported as 6%.
In the case of `O=C(NC1CCCCCC1)c1cn(CC2(O)CCN(Cc3ccccc3)CC2)nn1`, the “% Inhibition” value is reported as -4%.
For `COc1cccc(C2=NS(=O)(=O)N(C)C(C(=O)N3CCC(C(N)=O)CC3)=C2)c1`, the “% Inhibition” value was 20%.
`CCN(CC)C(=O)c1cnc2snc(C)c2c1N1CCC(C(=O)Nc2c(C)cc(C)cc2C)CC1` was tested, and the “% Inhibition” value was 57%.
In the case of `O=C1NCCCc2nn(Cc3cc(F)ccc3Br)cc21`, the “% Inhibition” value is reported as -12%.
In the case of `NC(=O)c1ccccc1NC(=O)C1CCN(c2cc(C3CC3)ncn2)CC1`, the “% Inhibition” value is reported as 53%.
For `O=C(Nc1ccc(N2CCOCC2)cc1)Nc1ccc(F)cc1F`, the “% Inhibition” value was 1%.
With `O=c1[nH]c2cc3c(cc2c(=O)n1Cc1nc(-c2ccc(Cl)cc2)no1)OCO3` the “% Inhibition” value was -1%.
With `Cc1nc2cc(NC(=O)c3cccs3)ccc2o1` the “% Inhibition” value was -8%.
`CC[C@H]1Cn2c(C(=O)N3CCN(c4ccccn4)CC3)cc3c(Cl)ccc(c32)O1` was tested, and the “% Inhibition” value was -8%.
In the case of `Fc1ccc(-c2csc(N3CCC[C@H](c4cn[nH]c4)C3)n2)cc1`, the “% Inhibition” value is reported as -1%.
In the case of `COc1ccc(-c2cc(C(=O)N[C@H]3CCN(c4ccc(=O)[nH]n4)C3)c(C)n2C)cc1`, the “% Inhibition” value is reported as 69%.
In the case of `Cc1nn(-c2nc3ccccc3[nH]2)c(O)c1CCC(C)C`, the “% Inhibition” value is reported as 68%.
`CC(=O)Nc1ccccc1CC(c1c[nH]c2ccccc12)c1c[nH]c2ccccc12` was tested, and the “% Inhibition” value was 0%.
`COc1ccc2ncc(=O)n(CCOc3ccccc3)c2c1` was tested, and the “% Inhibition” value was 4%.
In the case of `CCS(=O)(=O)Nc1ccc(S(=O)(=O)NC[C@@H](c2ccccc2OC)N2CCCCC2)c(C)c1`, the “% Inhibition” value is reported as -1%.
`Cc1ccc(S(=O)(=O)Nc2ccccc2-c2nnc(-c3c(NS(=O)(=O)c4ccc(C)cc4)ccc4ccccc34)o2)cc1` was tested, and the “% Inhibition” value was -14%.
`Cc1ccc(NS(=O)(=O)c2ccc(NC(=O)Cc3ccccc3)cc2)cc1C` was tested, and the “% Inhibition” value was 2%.
For `Nc1cc(C(F)(F)F)c(Br)cc1Br`, the “% Inhibition” value was -16%.
In the case of `CC1(C)CN(C(=O)CN2CCOCC2=O)C2CCCC21` (stereo not drawn), the “% Inhibition” value is reported as -16%.
`Cc1oc2ncn(CCN3CCCC3)c(=O)c2c1C(=O)Nc1ccc(C#N)cc1` was tested, and the “% Inhibition” value was 34%.
`O=C(Nc1ncc(CCO)s1)[C@@H]1CCCN1C(=O)Cc1cccs1` was tested, and the “% Inhibition” value was 0%.
In the case of `O=S(=O)(Nc1cccc2cccnc12)c1cccs1`, the “% Inhibition” value is reported as 60%.
For `COc1ccc(-[n+]2c(-c3ccc(-c4ccccc4)cc3)cn3c2COCC3)cc1`, the “% Inhibition” value was 66%.
`COCc1cc(C)n(CC#N)c(=O)c1C#N` was tested, and the “% Inhibition” value was 11%.
In the case of `Cc1cc(N2CC(OCc3ccccc3)C2)nc(Nc2cccc(O)c2)n1`, the “% Inhibition” value is reported as 96%.
For `O=C1NCCC[C@@H]1NS(=O)(=O)N1CCc2ccccc2C1`, the “% Inhibition” value was 0%.
`Cn1ncc2c(NCCO)nc(N3CCCCCC3)nc21` was tested, and the “% Inhibition” value was 5%.
In the case of `Nc1cc2c(cc1C1=Nc3ccccc3C(c3ccccc3)(c3ccccc3)N1)OCO2`, the “% Inhibition” value is reported as 10%.
`COc1cccc(-c2cc(C(=O)N3CCCN(C(=O)c4cc(-c5cccc(OC)c5)nc5ccccc45)CC3)c3ccccc3n2)c1` was tested, and the “% Inhibition” value was -1%.
With `COc1ccccc1CNCCNC(=O)c1ccncc1` the “% Inhibition” value was 8%.
With `CC(C)(C)NC(=O)CNC(=O)c1cccc(F)c1` the “% Inhibition” value was -13%.
For `Cc1ncc(C(=O)Nc2cc3c(=O)[nH]cnc3cc2F)c(C2CC2)n1`, the “% Inhibition” value was 3%.
For `Cc1ccccc1C(=O)N(Cc1cccc(F)c1)c1ccc(CC(=O)NCCN2CCCCC2)cc1`, the “% Inhibition” value was 44%.
For `N[C@H]1COc2ccc(Br)cc2C1=O`, the “% Inhibition” value was -3%.
With `Cc1n(CC(=O)c2ccccc2)c2ccccc2[n+]1CC(=O)c1ccccc1` the “% Inhibition” value was 68%.
In the case of `Cc1cccc(CN2CCC[C@H](C(=O)c3ccc4c5c(cccc35)CC4)C2)n1`, the “% Inhibition” value is reported as 63%.
`COc1nc(N2[C@@H]3CC[C@H]2C[C@@H](OC)C3)ncc1F` was tested, and the “% Inhibition” value was 62%.
`COCCCn1c(COc2ccc(OC)cc2)n[nH]c1=O` was tested, and the “% Inhibition” value was 1%.
`Oc1cccc(CN2CCC3(CC2)C[C@H](c2ccccc2)CN(C2CC2)C3)c1` was tested, and the “% Inhibition” value was 31%.
In the case of `COc1ccc(CCNC(=O)c2cc3n(n2)CCN(Cc2cccc(F)c2)C3=O)cc1OC`, the “% Inhibition” value is reported as 17%.
`Cc1nc2c(sc(=S)n2-c2ccc(Cl)c(Cl)c2)c(=O)[nH]1` was tested, and the “% Inhibition” value was -2%.
`COCc1nsc(N2CCC(c3ccccc3)CC2C)n1` (stereo not drawn) was tested, and the “% Inhibition” value was 1%.
`CCN(CC(=O)Nc1ccccc1OC)C(=O)c1ccc(S(=O)(=O)N2CCOCC2)cc1` was tested, and the “% Inhibition” value was 10%.
In the case of `Cc1noc([C@H](C)S(=O)(=O)Cc2cc(C)on2)n1`, the “% Inhibition” value is reported as 0%.
`COc1cccc(-c2ccc(=O)n(CCC(=O)N3CCN(Cc4ccc5c(c4)OCO5)CC3)n2)c1` was tested, and the “% Inhibition” value was 1%.
With `CC(C)c1nc(C2CN(C(=O)Nc3ccc(F)c(Cl)c3)C2)n(C)n1` the “% Inhibition” value was 4%.
For `COc1ccc(-c2cc3n(n2)C[C@@](C)(C(=O)NCc2ccccc2)N(Cc2ccc4c(c2)OCO4)C3=O)cc1`, the “% Inhibition” value was 63%.
`O=C(O)Cc1sc(-c2ccc(Cl)cc2)nc1-c1ccc(Oc2ccccc2)cc1` was tested, and the “% Inhibition” value was 0%.
In the case of `CCS(=O)(=O)N1CCN(c2nc(Cc3ccc(C)cc3)nc3c2c(C)nn3-c2ccccc2)CC1`, the “% Inhibition” value is reported as -3%.
For `c1cc(-c2noc(C3CC3)n2)nc(N2CCNCC2)n1`, the “% Inhibition” value was -12%.
For `CCn1cc(Cl)c(C(=O)N2CCN(C(=O)c3ccco3)CC2)n1`, the “% Inhibition” value was -11%.
In the case of `Cc1ncccc1C(=O)Nc1cccc(Oc2cccnn2)c1`, the “% Inhibition” value is reported as 1%.
With `COc1ccccc1CNC(=O)c1cn(CC2(O)CCN(Cc3ccccc3)CC2)nn1` the “% Inhibition” value was -3%.
`Clc1ccc(-c2noc(C3CNC3)n2)cc1` was tested, and the “% Inhibition” value was 21%.
With `CC(C)CCNC(=O)c1cnn2c3c(cnc12)CCCC3` the “% Inhibition” value was -6%.
For `COc1ccc(-c2cc(C(=O)Nc3ncc[nH]3)n[nH]2)cc1OC`, the “% Inhibition” value was 29%.
`COCCN1CC2(CCCC2)N(C(=O)COc2ccc(F)cc2)CC1=O` was tested, and the “% Inhibition” value was -7%.
In the case of `CCCc1nc(N2CCCN(C(=O)C3CCCCC3)CC2)c2c(C)nn(-c3ccccc3)c2n1`, the “% Inhibition” value is reported as 0%.
For `Cc1ccc2c(c1)ncc1c(-c3ccccc3)nn(-c3ccc(F)cc3)c12`, the “% Inhibition” value was -5%.
With `O=C(NCCN1CCCC1)c1ccc2c(c1)OCCO2` the “% Inhibition” value was -12%.
In the case of `CC1CCC(c2noc([C@H]3CCO[C@@H]3c3cncc(Br)c3)n2)CC1` (stereo partly drawn), the “% Inhibition” value is reported as 52%.
For `O=C1CC(C(=O)N2CCCCC2c2nc(-c3ccccc3)c[nH]2)CN1` (stereo not drawn), the “% Inhibition” value was 3%.
With `CCC1=NN2C(=NC(C(=O)O)=C[C@H]2c2ccc(O)cc2)N1` the “% Inhibition” value was -7%.
For `Oc1ccc([C@@H](c2cn(-c3nc(-c4ccc(Cl)cc4)cs3)nc2-c2ccccc2)c2c(-c3ccccc3)nn(-c3nc(-c4ccc(Cl)cc4)cs3)c2O)cc1`, the “% Inhibition” value was 6%.
For `CC1(C)Oc2cc(S(=O)(=O)NC3CCCCC3)ccc2NC1=O`, the “% Inhibition” value was -14%.
In the case of `O=c1nc2n(nc1-c1ccccc1)C1(CCC1)Nc1ccccc1-2`, the “% Inhibition” value is reported as 74%.
`Cc1nn(C)cc1-c1cc(C(F)(F)F)nc(N2CCOCC2)n1` was tested, and the “% Inhibition” value was -5%.
With `COCCCn1c(NS(=O)(=O)c2ccc3ccccc3c2)c(S(=O)(=O)c2ccc(C)cc2)c2nc3ccccc3nc21` the “% Inhibition” value was 56%.
`Nc1ccc2c(c1)Oc1cc(N)ccc1OCCOCCOCCO2` was tested, and the “% Inhibition” value was -10%.
For `COc1nc(-c2cccc(C(=O)N3C[C@@H]4CC[C@H](C3)C(=O)N4)c2)ncc1F`, the “% Inhibition” value was 67%.
`CCS(=O)(=O)Nc1cc2c(C(C)=O)c(C)oc2cc1C` was tested, and the “% Inhibition” value was 4%.

From ChEMBL document CHEMBL4888484, “Replenishing the malaria drug discovery pipeline: Screening and hit evaluation of the MMV Hit Generation Library 1 (HGL1) against asexual blood stage Plasmodium falciparum ,using a nano luciferase reporter read-out” (2022)
